Laboratory results published in PubChem BioAssay.
This is one part of the list. Calls of active or inactive are those of the source.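 Rule for the calls, unless noted: active = inhibition above the hit cutoff computed for the primary STAT3 screen (cut at about 44% in these data); inactive = the rest.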

How the values were obtained:
[1] = STAT3 reporter inhibitors, retest of hits, confirmation, U3A cells, luciferase, luminescence (AID 1265); conditions: IL-6 STAT3 luciferase reporter, at 5.7 µM, stronger effect = higher value, cell line lacks STAT1;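 note: 0% = IL-6 plus DMSO and 100% = IL-6 plus nifuroxazide control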
[2] = NF-kB reporter inhibitors in human cells, confirmation, counter-screen for STAT3 inhibitor project, cell-based, HEK293T, luciferase, TNF-alpha stimulus (AID 1308;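 active = inhibition above the mean of solvent-only control wells plus 3 SD, cutoff set per campaign, cut at about 13% in these data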;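 note: 0% = TNF-alpha with DMSO and 100% = TNF-alpha with MG high control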); conditions: TNF-alpha induced, at 5.7 µM, stronger effect = higher value
[3] = STAT1 reporter inhibitors, IFN-gamma induced, confirmation, counter-screen for STAT3 inhibitor project, cell-based, NIH 3T3, luciferase luminescence (AID 1317;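 active = inhibition above the mean plus 3 SD of solvent-only control wells, limit set per screening run, cut at about 16% in these data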;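 note: 0% = DMSO with IFN-gamma and 100% = nifuroxazide control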); conditions: NIH 3T3 STAT1-luciferase reporter, at 5.7 µM, stronger effect = higher value
[4] = molecular target: Serine protease HTRA1 (Homo sapiens) (UniProt Q92743); experiment: HTRA1 protease inhibitors, retest, confirmation, biochemical, fluorescence polarization (AID 540248;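 active = mean inhibition over three repeats above a set limit taken from the earlier primary screen, cut at about 37% in these data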;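 note: 0% = HTRA1 with DMSO and 100% = wells lacking HTRA1; inhibitors block probe binding so polarization drops and inhibition rises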); conditions: recombinant HTRA1, FP-rhodamine activity-based probe, at 5.96 µM, stronger effect = higher value
[5] = molecular target: Platelet-activating factor acetylhydrolase (Homo sapiens) (UniProt Q13093); experiment: pPAFAH (PLA2G7) enzyme inhibitors, confirmation, biochemical, fluorescence polarization, human (AID 463230;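 active = mean inhibition of the triplicate above the hit cutoff set for the earlier primary screen, cut at about 25% in these data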;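 note: 0% = enzyme with DMSO and 100% = wells lacking pPAFAH enzyme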); conditions: recombinant pPAFAH, FP-Rh probe fluorescence polarization; at 3.39 µM; stronger effect = higher value
[6] = growth loss of phage-infected E. coli expressing H. pylori AddAB, confirmation, AddAB inhibitor project, absorbance, E. coli V3065, T4 phage, triplicate (AID 488942;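 active = mean inhibition above a set limit taken from the earlier primary screen, cut at about 13% in these data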;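 note: higher means less bacterial growth since AddAB block lets phage replicate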); conditions: OD, at 11.9 µM, stronger effect = higher value, T4 phage with gene 2 nonsense mutations
[7] = growth loss of RecBCD+ E. coli with mutant T4 phage, counter-screen for AddAB inhibitor project, absorbance, V66 E. coli (AID 488955;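 active = mean inhibition above the mean of solvent-only control wells plus 3 SD, cut at about 4% in these data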;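 note: optical density read after an 18 h incubation at 37 °C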); conditions: OD growth, at 11.9 µM, stronger effect = higher value
[8] = bacterial viability inhibition counter-screen, confirmation, counter-screen for AddAB inhibitor project, absorbance (AID 488956; in the data active = inhibition above about 25%); conditions: absorbance (AddAB counterscreen), at 11.9 µM, stronger effect = higher value
[9] = molecular target: Nuclear receptor coactivator 3 (Homo sapiens) (UniProt Q9Y6Q9); experiment: SRC3 coactivator transcriptional activity inhibitors, confirmation, cell-based, luminescence, quadruplicate (AID 588792;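 active = mean inhibition over 43.08%, the solvent-only control mean plus 3 SD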;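 note: 0% = DMSO treated cells and 100% = gossypol at 36 µM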); conditions: HEK293 GAL4-SRC3 luciferase reporter, at 3.6 µM, stronger effect = higher value
[10] = system: transactivating tegument protein VP16 (Human herpesvirus 1), Gal4-VP16 luciferase reporter; experiment: VP16 transactivation inhibitors, counter-screen for SRC3 inhibitor project, cell-based, luminescence, high throughput (AID 588794; in the data active = inhibition above about 30%); conditions: mammalian cells, VP16-driven luciferase reporter luminescence; at 3.6 µM; stronger effect = higher value
[11] = molecular target: Nuclear receptor coactivator 1 (Homo sapiens) (UniProt Q15788); experiment: SRC1 coactivator transcriptional activity inhibitors, confirmation, cell-based, luminescence, quadruplicate (AID 588820;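 active = mean inhibition above 46.68%, the untreated control wells mean plus 3 SD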;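 note: 0% = DMSO wells and 100% = gossypol 36 µM treated wells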); conditions: HEK293 GAL4-SRC1 luciferase reporter, at 3.6 µM, stronger effect = higher value
[12] = VP16 transactivation inhibitors, counter-screen for SRC1 inhibitor project, cell-based, luminescence, high throughput (AID 588824; in the data active = inhibition above about 25%); conditions: cell-based VP16 transactivation luciferase luminescence; at 3.6 µM; stronger effect = higher value
[13] = molecular target: Photoreceptor-specific nuclear receptor (Homo sapiens) (UniProt Q9Y5X4); experiment: NR2E3 agonist confirmation in cells, cell-based, luminescence, CHO-S two-hybrid (AID 624378;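 active = average inhibition above a cutoff equal to the mean inhibition of all tested compounds plus one SD, cut at about 70% in these data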;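 note: 0% = DMSO in NR2E3 cells and 100% = DMSO in cells lacking NR2E3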); conditions: CHO-S mammalian two-hybrid NR2E3-NCOR, luciferase luminescence; at 3.98 µM; stronger effect = higher value
[14] = GAL4-VP16 reporter modulators, confirmation, counter-screen for NR2E3 agonist project, cell-based, luminescence, CHO-S, high throughput (AID 624379;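 active = mean inhibition above a cutoff equal to the average over all tested compounds plus one standard deviation, cut at about 70% in these data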;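 note: 0% = DMSO with VP16-transfected cells and 100% = DMSO with cells lacking VP16; higher means less reporter light so more repression of VP16 activity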); conditions: CHO-S GAL4-VP16 luciferase reporter, at 3.98 µM, stronger effect = higher value
[15] = StAR promoter reporter inhibitors, counter-screen for LRH-1 inverse agonist project, cell-based, luminescence, high throughput (AID 651611; in the data active = inhibition above about 28%); conditions: StAR promoter luciferase reporter counterscreen, at 3.6 µM, stronger effect = higher value
[16] = molecular target: Nuclear receptor subfamily 5 group A member 2 (Homo sapiens) (UniProt O00482); experiment: LRH-1 (NR5A2) inverse agonists, retest, confirmation, cell-based, luminescence (AID 651613; in the data active = inhibition above about 42%;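 note: HEK293T cells co-transfected with LRH-1 and StAR promoter luciferase reporter; 0% = vehicle wells and 100% = parental cells lacking receptor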); conditions: cell-based LRH-1 luciferase reporter, inverse agonism; at 3.6 µM; stronger effect = higher value
[17] = molecular target: Steroidogenic factor 1 (Homo sapiens) (UniProt Q13285); experiment: SF1 (NR5A1) inverse agonists, counter-screen for LRH-1 inverse agonist project, cell-based, luminescence, high throughput (AID 651614; in the data active = inhibition above about 44%;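 note: cells cotransfected with StAR promoter reporter and SF1 expression vector; 0% = vehicle on cells with receptor and 100% = vehicle on cells lacking receptor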); conditions: cell-based SF1 luciferase reporter, at 3.6 µM, stronger effect = higher value
[18] = VP16 transactivation reporter inhibitors, counter-screen for LRH-1 inverse agonist project, cell-based, luminescence, high throughput (AID 651615; in the data active = inhibition above about 33%); conditions: Gal4-VP16 luciferase reporter cells, at 3.6 µM, stronger effect = higher value
[19] = Gal4-VP16 luciferase reporter inhibitors, counter-screen for COUP-TFII antagonist project, cell-based, luminescence, HEK293 (AID 687007; in the data active = inhibition above about 13%); conditions: at 8.5 µM, stronger effect = higher value
[20] = molecular target: COUP transcription factor 2 (Homo sapiens) (UniProt P24468); experiment: NR2F2 transcriptional activity inhibitors, confirmation, cell-based, luciferase reporter, HEK293, triplicate (AID 687008;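 active = mean inhibition over three repeats above a set limit taken from the earlier primary screen, cut at about 38% in these data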;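 note: 100% = cells given the luciferase reporter alone without the COUP-TF2 vector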); conditions: HEK293 NGFI-A luciferase reporter, luminescence; at 8.5 µM; stronger effect = higher value
[21] = STAT1 signaling activators, confirmation, cell-based, HTS, luciferase reporter (AID 1262;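 active = activation above a set limit carried over from the earlier primary STAT1 screen, cut at about 140% in these data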;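 note: simple ratio to median IFN-gamma plus DMSO wells so 0% means no light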); conditions: NIH 3T3 STAT1-luciferase reporter, IFN-gamma potentiation, luminescence; at 5.7 µM; stronger effect = higher value; 100% = IFN-gamma EC80 alone, no compound
[22] = NF-kB reporter activators, TNF-alpha stimulated, counter-screen for STAT1 activator project, cell-based, HEK293T, luciferase luminescence (AID 1306;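 active = activation above the mean of solvent-only control wells plus 3 SD, set per campaign, cut at about 130% in these data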;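 note: TNF-alpha given at a submaximal dose yielding about 80% of full reporter signal; values are well signal over median control so 100% means no change and 0% no light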); conditions: at 5.7 µM, stronger effect = higher value, 100% = TNF-alpha with vehicle only
[23] = molecular target: Signal transducer and activator of transcription 3 (Homo sapiens) (UniProt P40763); experiment: STAT3 reporter activation by STAT1 hits, confirmation, counter-screen for STAT1 activator project, U3A cells, luciferase, luminescence (AID 1316;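 active = activation above the solvent-only control well mean plus 3 SD, set per plate batch, cut at about 110% in these data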;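 note: 0% = no luminescence and 100% = median IL-6 plus DMSO wells; higher means more STAT3 reporter activation so hits are non-selective activators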); conditions: IL-6, luminescence, at 5.7 µM, stronger effect = higher value, 100 = IL-6 alone, no compound effect, cells lack STAT1
[24] = system: DAF-12 nuclear receptor (Heterodera glycines), GAL4-LBD fusion; experiment: H. glycines DAF-12 receptor agonists, confirmation, cell-based, luminescence, HEK293, GAL4-LBD fusion (AID 743050;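 active = mean activation over triplicate wells above the hit cutoff derived from the earlier primary screen, cut at about 11% in these data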;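 note: 0% = DMSO low control and 100% = 2 mM sodium butyrate high control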); conditions: HEK293 GAL4-hgDAF12 luciferase reporter, agonist mode; at 6.8 µM; stronger effect = higher value; percent of butyrate response
[25] = molecular target: Oxysterols receptor LXR-beta (Homo sapiens) (UniProt P55055); experiment: LXR agonists, Gal4 luciferase reporter, confirmation, counter-screen for hgDAF-12 agonist project, cell-based, luminescence, HEK293, H. glycines campaign (AID 743051;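 active = mean activation of the triplicate above a set limit carried over from the primary screen, none filed active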); conditions: 24 h, at 6.8 µM, stronger effect = higher value
Sequence of Oxysterols receptor LXR-beta (Homo sapiens) (P55055 whole entry, looked up, the tested form may be a part): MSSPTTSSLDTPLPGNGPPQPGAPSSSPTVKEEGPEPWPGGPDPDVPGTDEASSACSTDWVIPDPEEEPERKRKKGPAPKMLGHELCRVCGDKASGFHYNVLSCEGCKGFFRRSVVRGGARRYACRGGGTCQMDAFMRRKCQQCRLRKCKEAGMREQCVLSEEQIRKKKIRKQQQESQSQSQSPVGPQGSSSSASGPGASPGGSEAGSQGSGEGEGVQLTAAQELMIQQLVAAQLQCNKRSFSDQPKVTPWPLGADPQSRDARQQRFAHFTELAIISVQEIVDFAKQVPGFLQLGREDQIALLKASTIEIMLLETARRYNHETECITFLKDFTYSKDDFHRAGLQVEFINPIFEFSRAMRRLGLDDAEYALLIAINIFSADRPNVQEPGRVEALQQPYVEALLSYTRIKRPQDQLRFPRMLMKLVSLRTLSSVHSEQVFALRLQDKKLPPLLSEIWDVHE

Sequence of Photoreceptor-specific nuclear receptor (Homo sapiens) (Q9Y5X4 whole entry, looked up, the tested form may be a part): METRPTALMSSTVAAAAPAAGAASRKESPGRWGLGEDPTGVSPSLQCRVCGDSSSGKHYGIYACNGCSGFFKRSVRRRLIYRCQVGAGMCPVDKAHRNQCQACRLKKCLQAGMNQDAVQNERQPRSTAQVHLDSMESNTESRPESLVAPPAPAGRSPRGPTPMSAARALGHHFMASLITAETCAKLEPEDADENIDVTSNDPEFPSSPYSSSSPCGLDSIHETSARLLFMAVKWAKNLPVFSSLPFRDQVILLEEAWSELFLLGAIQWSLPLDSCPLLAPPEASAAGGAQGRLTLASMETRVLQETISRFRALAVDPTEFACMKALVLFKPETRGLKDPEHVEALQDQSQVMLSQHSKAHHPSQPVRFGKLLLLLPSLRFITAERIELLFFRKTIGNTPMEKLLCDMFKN
Sequence of Platelet-activating factor acetylhydrolase (Homo sapiens) (Q13093 whole entry, looked up): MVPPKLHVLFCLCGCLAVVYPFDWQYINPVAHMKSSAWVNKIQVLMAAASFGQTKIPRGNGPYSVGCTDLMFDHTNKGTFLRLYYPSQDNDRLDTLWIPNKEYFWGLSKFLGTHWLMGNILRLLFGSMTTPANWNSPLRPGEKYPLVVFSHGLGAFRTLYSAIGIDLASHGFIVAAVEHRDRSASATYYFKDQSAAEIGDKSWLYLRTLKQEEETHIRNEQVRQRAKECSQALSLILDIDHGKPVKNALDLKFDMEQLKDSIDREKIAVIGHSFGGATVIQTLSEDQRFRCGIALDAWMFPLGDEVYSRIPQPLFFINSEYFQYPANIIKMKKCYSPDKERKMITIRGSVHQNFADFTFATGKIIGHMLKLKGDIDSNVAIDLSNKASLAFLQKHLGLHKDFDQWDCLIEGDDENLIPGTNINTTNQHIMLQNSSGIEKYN
Sequence of Nuclear receptor coactivator 1 (Homo sapiens) (Q15788 whole entry, looked up, the tested form may be a part): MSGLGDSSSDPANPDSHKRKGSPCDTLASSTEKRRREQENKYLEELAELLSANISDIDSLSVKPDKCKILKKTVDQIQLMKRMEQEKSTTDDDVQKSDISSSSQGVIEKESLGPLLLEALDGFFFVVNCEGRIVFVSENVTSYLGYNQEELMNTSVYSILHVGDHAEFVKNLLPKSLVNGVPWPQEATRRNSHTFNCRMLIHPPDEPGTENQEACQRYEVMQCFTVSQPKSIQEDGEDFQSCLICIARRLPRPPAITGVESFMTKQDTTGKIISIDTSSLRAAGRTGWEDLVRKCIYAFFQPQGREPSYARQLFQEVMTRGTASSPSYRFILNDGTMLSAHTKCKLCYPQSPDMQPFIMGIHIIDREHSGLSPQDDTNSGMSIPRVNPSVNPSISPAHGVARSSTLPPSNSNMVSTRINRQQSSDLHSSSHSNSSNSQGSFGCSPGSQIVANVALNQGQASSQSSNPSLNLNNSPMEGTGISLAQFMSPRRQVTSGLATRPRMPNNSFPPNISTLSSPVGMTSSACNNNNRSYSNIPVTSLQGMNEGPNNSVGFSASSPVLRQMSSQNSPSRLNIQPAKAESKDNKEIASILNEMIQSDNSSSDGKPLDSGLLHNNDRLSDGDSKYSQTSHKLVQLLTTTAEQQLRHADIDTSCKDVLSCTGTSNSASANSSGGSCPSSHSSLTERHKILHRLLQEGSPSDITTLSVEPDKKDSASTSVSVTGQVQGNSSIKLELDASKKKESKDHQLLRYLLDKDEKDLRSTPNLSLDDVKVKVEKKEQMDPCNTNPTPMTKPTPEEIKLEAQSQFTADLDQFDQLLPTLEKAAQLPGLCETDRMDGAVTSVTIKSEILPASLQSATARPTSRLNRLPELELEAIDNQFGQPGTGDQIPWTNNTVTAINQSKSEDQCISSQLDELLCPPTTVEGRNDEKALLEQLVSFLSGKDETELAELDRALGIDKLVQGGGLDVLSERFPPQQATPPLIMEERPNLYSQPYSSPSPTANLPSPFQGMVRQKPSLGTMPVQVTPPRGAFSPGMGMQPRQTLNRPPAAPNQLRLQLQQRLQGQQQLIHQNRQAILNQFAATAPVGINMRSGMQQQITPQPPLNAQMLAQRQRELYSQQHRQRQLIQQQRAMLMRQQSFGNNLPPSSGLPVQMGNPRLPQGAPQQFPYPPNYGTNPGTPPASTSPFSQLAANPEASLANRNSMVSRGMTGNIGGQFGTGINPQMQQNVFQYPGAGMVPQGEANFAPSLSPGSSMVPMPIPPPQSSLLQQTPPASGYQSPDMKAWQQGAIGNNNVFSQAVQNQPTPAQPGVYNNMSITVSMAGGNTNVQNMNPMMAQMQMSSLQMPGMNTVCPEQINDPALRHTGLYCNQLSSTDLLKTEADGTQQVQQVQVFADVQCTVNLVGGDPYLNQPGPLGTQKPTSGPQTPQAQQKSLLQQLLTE
Sequence of COUP transcription factor 2 (Homo sapiens) (P24468 whole entry, looked up): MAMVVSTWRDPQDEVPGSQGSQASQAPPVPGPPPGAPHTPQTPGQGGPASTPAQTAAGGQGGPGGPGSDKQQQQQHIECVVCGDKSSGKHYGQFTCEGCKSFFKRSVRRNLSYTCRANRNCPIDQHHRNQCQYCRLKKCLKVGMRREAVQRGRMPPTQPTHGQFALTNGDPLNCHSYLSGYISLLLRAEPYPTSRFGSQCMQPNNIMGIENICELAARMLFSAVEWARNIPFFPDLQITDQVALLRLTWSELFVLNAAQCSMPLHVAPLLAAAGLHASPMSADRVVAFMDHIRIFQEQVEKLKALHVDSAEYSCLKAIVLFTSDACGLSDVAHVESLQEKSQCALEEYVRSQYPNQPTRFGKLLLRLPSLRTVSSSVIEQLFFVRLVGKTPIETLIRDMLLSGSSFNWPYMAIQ
Sequence of Steroidogenic factor 1 (Homo sapiens) (Q13285 whole entry, looked up, the tested form may be a part): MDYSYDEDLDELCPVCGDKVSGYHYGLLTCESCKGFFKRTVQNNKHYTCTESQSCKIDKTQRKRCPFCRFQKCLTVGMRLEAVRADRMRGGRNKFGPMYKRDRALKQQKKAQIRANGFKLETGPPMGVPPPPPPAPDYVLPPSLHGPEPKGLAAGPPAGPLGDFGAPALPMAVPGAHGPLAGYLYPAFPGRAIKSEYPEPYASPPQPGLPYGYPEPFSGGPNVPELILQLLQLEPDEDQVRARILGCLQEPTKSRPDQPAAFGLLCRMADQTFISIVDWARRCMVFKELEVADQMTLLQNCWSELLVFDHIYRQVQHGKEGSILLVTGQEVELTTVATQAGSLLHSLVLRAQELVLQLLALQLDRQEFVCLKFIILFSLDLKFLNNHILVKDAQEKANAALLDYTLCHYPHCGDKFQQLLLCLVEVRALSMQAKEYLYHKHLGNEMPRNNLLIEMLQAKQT
Sequence of Nuclear receptor subfamily 5 group A member 2 (Homo sapiens) (O00482 whole entry, looked up): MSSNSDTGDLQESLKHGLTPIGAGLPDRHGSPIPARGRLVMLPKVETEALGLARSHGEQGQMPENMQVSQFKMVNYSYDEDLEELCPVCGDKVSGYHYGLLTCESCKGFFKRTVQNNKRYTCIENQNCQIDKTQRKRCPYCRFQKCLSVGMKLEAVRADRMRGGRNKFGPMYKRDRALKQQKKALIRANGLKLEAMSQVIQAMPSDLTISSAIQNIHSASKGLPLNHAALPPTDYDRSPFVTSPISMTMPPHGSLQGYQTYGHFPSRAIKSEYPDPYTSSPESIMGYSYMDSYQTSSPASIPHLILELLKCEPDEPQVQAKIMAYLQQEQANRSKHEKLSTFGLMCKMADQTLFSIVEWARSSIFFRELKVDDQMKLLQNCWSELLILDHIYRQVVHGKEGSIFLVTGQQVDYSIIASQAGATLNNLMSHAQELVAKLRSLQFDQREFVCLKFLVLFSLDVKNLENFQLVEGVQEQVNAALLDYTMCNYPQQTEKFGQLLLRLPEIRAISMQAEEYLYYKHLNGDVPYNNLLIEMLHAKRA

Cc1ccc(Nc2ccccc2N)cc1
active: inhibition [2] 22.9% | inhibition [4] 53.1%
inactive: inhibition [1] 24.3% | inhibition [3] 6.8%

Cn1c(SCC(=O)N2CCCc3ccccc32)nc2ccccc2c1=O
active: inhibition [1] 49.3% | inhibition [2] 13.7% | inhibition [3] 22.5%

c1ccc(-c2noc(-c3cccs3)n2)nc1
inactive: inhibition [1] 27.6% | inhibition [2] -12.9% | inhibition [3] -54.9%

O=C(Nc1cccnc1)c1noc2c1CCCCC2
inactive: inhibition [1] 16.7% | inhibition [2] -24.9% | inhibition [3] -46.6%

CCN1/C(=C\c2ccc3ccccc3[n+]2CC)Sc2cc(C)ccc21
active: inhibition [1] 86.2% | inhibition [2] 33.4% | inhibition [3] 19% | inhibition [6] 34.1% | inhibition [7] 5.58% | inhibition [10] 70.5% | inhibition [12] 67.9% | inhibition [13] 98.3% | inhibition [14] 87.5% | inhibition [15] 59.5% | inhibition [16] 107% | inhibition [17] 86.4% | inhibition [18] 83.4% | inhibition [20] 66.5%
inactive: inhibition [5] 2.61% | inhibition [8] 16.1% | inhibition [9] 35.8% | inhibition [11] 32.7% | inhibition [19] 10.8%

Cc1cccc(-n2c(O)c(C=Nc3ccccc3N)c(=O)[nH]c2=O)c1
inactive: activation (% of control) [21] 127% | activation (% of control) [22] 118% | activation (% of control) [23] 103% | activation [24] 8.36% | activation [25] 0.33%

CCCCOc1ccc(-c2nnc(-c3ccco3)o2)cc1
inactive: inhibition [1] 21.3% | inhibition [2] -24.1% | inhibition [3] -66.4%

O=C(Nc1nc2ccccc2s1)c1ccc2c(c1)OCO2
inactive: inhibition [1] 41.7% | inhibition [2] 10.6% | inhibition [3] -93.8%

O=C(Nc1ccc2oc(-c3ccccc3F)nc2c1)c1ccco1
inactive: activation (% of control) [23] 104% | activation [25] 0.57%
active: activation (% of control) [21] 204% | activation (% of control) [22] 137% | activation [24] 11.9%

C=CC[n+]1c(-c2ccc(C)cc2)csc1NNC(=O)Nc1ccccc1
active: inhibition [1] 51.1% | inhibition [2] 18.4% | inhibition [3] 16.9%

COc1ccc(C2=Nc3cc(C)ccc3OC2)cc1
inactive: inhibition [1] 19.3% | inhibition [2] -18.5% | inhibition [3] -114%

N#Cc1nc(COc2ccc(-c3ccccc3)cc2)oc1NCc1cccnc1
inactive: inhibition [1] 35.1% | inhibition [2] 2.23% | inhibition [3] 12.9%

O=C1NC(Nc2nc3ccccc3s2)(C(F)(F)F)C(=O)N1C1CCCCC1 (stereo not given)
active: inhibition [1] 51.1% | inhibition [2] 21.2%
inactive: inhibition [3] -9.63%
